This is a sample that favours compounds with a hit; in the whole collection about 4.6% have one here.
D1 ag: Allosteric Agonists of the Human D1 Dopamine Receptor: qHTS; activation, % at 2 µM; D(1A) dopamine receptor (Homo sapiens), P21728; HEK293 T-REx D1 cells, calcium flux, agonist mode; hit rate 1% among 360,000; further: 0% is about no effect
Target sequence (P21728 whole entry, looked up): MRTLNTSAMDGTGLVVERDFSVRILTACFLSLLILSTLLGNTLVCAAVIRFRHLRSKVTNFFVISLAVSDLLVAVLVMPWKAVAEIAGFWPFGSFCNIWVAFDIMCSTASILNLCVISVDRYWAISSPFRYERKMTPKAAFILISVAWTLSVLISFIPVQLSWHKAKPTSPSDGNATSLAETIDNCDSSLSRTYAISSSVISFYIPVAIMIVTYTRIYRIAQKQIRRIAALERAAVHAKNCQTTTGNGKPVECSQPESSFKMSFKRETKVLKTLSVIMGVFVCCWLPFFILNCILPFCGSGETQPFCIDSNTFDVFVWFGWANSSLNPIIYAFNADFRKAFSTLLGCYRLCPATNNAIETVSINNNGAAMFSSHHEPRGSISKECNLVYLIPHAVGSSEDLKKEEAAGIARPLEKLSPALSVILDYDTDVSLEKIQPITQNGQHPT
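Inducible HEK293 T-REx D1 cells, force-coupled to calcium signalling, were plated at 4000 cells/well with tetracycline and held overnight at 30 C. After no-wash calcium dye loading, compound-evoked calcium rise over 180 s flagged agonists.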
D1 antag: Antagonist of Human D 1 Dopamine Receptor: qHTS | hit rate 3.2% among 360,000 | activity change, negative = inhibition, % at 10 µM | HEK293 TREx D1 cells, calcium flux, dopamine EC80; stronger effect = lower value; in the data active means activity change below about -30%; further: on the % scale 0 is the no-effect control and ±100 the full control effect
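Inducible Hek293 Trex D1 cells (tetracycline, overnight, 30 C). Calcium dye 30–90 min RT. Antagonist mode: EC80 dopamine added after 180 s compound read.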
D1 potentiator: Potentiators of Human D1 Dopamine Receptor: qHTS. potentiation, % at 10 µM. HEK293 TREx D1 cells, calcium flux, dopamine EC20 potentiation. AID 504651, 2011. D(1A) dopamine receptor (Homo sapiens), P21728. hit rate 0.036% among 360,000; in the data active means potentiation above about 30%; further: 0% is about no effect
TRHR agonist: qHTS for Small Molecule Agonists and Allosteric Enhancers of Human TRH Receptor: Primary Screen for Agonists. Thyrotropin-releasing hormone receptor (Homo sapiens), P34981. TRHR cells, calcium flux fluo-8, FDSS agonist mode. activation, % at 2 µM. hit rate 0.18% among 360,000; further: 0% is about no effect
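In this calcium-flux screen, cells bearing human TRHR are dye-loaded with fluo-8, baselined for 10 cycles, then exposed to library compounds; positive kinetic calcium responses during the agonist phase mark hits, with TRH as control.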
TRHR enhancer: qHTS for Small Molecule Agonists and Allosteric Enhancers of Human TRH Receptor: Primary Screen for Enhancers | Thyrotropin-releasing hormone receptor (Homo sapiens), P34981 | TRHR cells, fluo-8 calcium fluorescence, EC20 TRH enhancement | enhancement, % at 2 µM | hit rate 0.66% among 360,000; in the data active means enhancement above about 30%; further: 0% is about no effect
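TRHR-expressing cells loaded with fluo-8 calcium dye were read kinetically (ex 480/em 530) during compound addition, then stimulated with an EC20 of TRH (10 nM final). Enhancement of the Gq-mediated intracellular calcium response was scored.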
Active calls of the source: *. Unless noted, no stated cut-off is given here; in the data, active means activation above about 30%; inactive means the rest.

SMILES	D1 ag	D1 antag	D1 potentiator	TRHR agonist	TRHR enhancer
S=c1[nH]nc(-c2ccncc2)n1/N=C/c1cn(-c2ccccc2)nc1-c1ccccc1	5	-6	0	0	30*
COc1ccc(NS(=O)(=O)c2c(C)[nH]c(C)c2C(=O)N2CCCCC2)cc1Cl	14	2	-5	0	-5
O=C(Cn1c(=O)n(-c2ccccc2Cl)c(=O)c2sc3ccccc3c21)NC1CCCC1	1	-5	0	-1	-9
COc1cccc(CN(C)C(=O)C23CC4CC(CC(C4)C2)C3)c1	2	-34*	3	0	23
Cc1nc2scc(C)n2c(=O)c1S(=O)(=O)N1CCN(c2ccc([N+](=O)[O-])cc2)CC1	0	-53*	-6	1	6
Clc1ccc(-c2nnc3n2CCCS3)cc1	1	23	-1	-1	34*
O=S(=O)(Nc1nc2ccccc2nc1Nc1ccccc1Br)c1ccccc1	12	12	-2	0	-5
COc1ccc(CCNC(=O)c2ccc3c(c2)N(Cc2ccc(F)cc2)C(=O)c2ccccc2S3(=O)=O)cc1OC	4	9	-2	1	-5
Cc1cc(C)cc(OCC(=O)N(Cc2cccs2)c2ccc(Cl)cc2)c1	33*	10	1	1	0
N#Cc1c(Cl)cccc1Oc1ccc([S+](=O)([O-])N2CCN([S+](=O)([O-])c3c(F)cccc3F)CC2)cc1	1	-16	-5	0	2
COc1ccc(C(=O)Nc2ccc(C(=O)Nc3cccc(C)c3)cc2)cc1	2	-31*	-5	0	0
Cc1ccc(OCC(=O)Nc2ccc3oc(=O)ccc3c2)c(C)c1	3	-56*	-7	0	0
Cc1cc(NC(=O)CS(=O)(=O)c2cn(Cc3ccc(F)cc3)c3ccccc23)no1	6	-39*	-3	0	0
COc1ccc(NS(=O)(=O)c2cccc(C(=O)N(C)Cc3cccs3)c2)cc1	17	-25	-8	-1	5
CN1C(C(=O)NCc2ccco2)=CC(c2ccc(F)cc2)=NS1(=O)=O	1	-10	-3	-1	10
COc1ccc(Cl)cc1NC(=O)Nc1cn(C)nc1C	17	-61*	-5	0	2
COc1ccc(S(=O)(=O)N2CCCOC2CNC(=O)C(=O)NCc2ccccc2F)cc1C (stereo unspecified)	6	-32*	-5	0	-4
NC(=O)c1ccsc1NC(=O)CS(=O)(=O)c1ccc(Cl)cc1	7	-4	-8	-1	-3
CN(C)c1ccc(/C=C/C(=O)c2cccc(Br)c2)cc1	772*	-75*	-11	148*	-10
Cc1ccnc(SCC(=O)N2CCc3ccccc3C2)n1	1	-4	5	0	-3
COc1ccc(C(=O)c2cnc3cc4c(cc3c2C)OCO4)cc1	0	-30*	1	-1	-15
CN1CCN(c2ccc(NC(=S)NC(=O)c3cccc4ccccc34)cc2)CC1	14	-23	-15	2	9
Nc1nc(-c2ccccn2)nc(N)c1Cc1ccc(Cl)cc1Cl	34*	305	51*	2	4
COC(=O)CN(C)C(=O)c1ccccc1OC1CCN(S(C)(=O)=O)CC1	1	0	4	-1	35*
COc1ccc2cc(CNc3ccc(OC)c(OC)c3)c(=O)n(CC(=O)Nc3ccc(C)cc3)c2c1	1	-29	-4	-1	1
CC1(C)CC(NC(=O)CSc2ccccc2)CC(C)(C)N1	1	-34*	-1	-1	-2
CC1Cc2cc(S(=O)(=O)NCc3ccc(F)cc3)ccc2N1C(=O)C1CCC1 (stereo unspecified)	10	-26	-7	-1	-5
